In the library only some 9% were active in any assay of this set; here they are far more common.
JMJD2A Tudor: blocks the human JMJD2A Tudor domain | O75164 | AlphaScreen JMJD2A-Tudor / H3K4me3 peptide binding | Potency, µM (doses to about 114 µM), for inactives: top-dose activity change, negative = inhibition, actives largely listed as inhibitors | 390,000 tested, 4.4% active; note: % is set by controls: 0 for no effect and ±100 for the full control effect; nearly all actives have a fitted effect of over 50% in size
G9a block: inhibitors of human histone lysine methyltransferase G9a; Potency, µM (series often up to 102 µM), without a hit: at the top dose activity, negative = inhibition, most hits filed as inhibitors; G9a H3K9 monomethylation, AlphaScreen, 2 h; Q96KQ7; 350,000 tested, 8.8% active; AID 504332; note: % is set by controls: 0 for no effect and ±100 for the full control effect; nearly all actives have a fitted effect of over 75% in size
Target sequence (Q96KQ7 913-1193 limits assumed): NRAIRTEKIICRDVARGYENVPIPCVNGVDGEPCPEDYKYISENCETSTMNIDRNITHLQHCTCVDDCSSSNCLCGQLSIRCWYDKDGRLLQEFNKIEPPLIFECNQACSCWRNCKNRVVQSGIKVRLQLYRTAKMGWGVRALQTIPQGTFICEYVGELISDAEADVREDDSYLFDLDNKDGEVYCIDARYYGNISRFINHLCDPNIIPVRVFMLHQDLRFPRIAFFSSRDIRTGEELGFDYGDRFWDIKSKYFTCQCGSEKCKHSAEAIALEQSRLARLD
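Readings reflect AlphaScreen signal from monomethyl-H3K9 antibody detection. HMT at 20 nM; substrate b-H3K9 500 nM; cofactor SAM 20 uM; 2 h RT reaction; compounds tested as titrations in qHTS with 15 min preincubation.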
12-LOX inh: inhibitors of human 12S-lipoxygenase ALOX12; P18054; purified 12hLO, xylenol orange hydroperoxide absorbance; Potency, µM (series often up to 108 µM), inactives show top-dose activity change, negative = inhibition, hits mostly inhibitors; 580,000 tested, 1.1% active; AID 1671190; note: % is set by controls: 0 for no effect and ±100 for the full control effect
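Purified human 12hLO at 150 nM in 25 mM Hepes, 0.01% Triton X-100, pH 7.0, preincubated 15 min at room temperature with compound. Reaction started with 40 uM arachidonic acid, 30 min at room temperature. Hydroperoxide measured by Fe-xylenol orange, 573/405 nm absorbance ratio.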
BAZ2B inh: blocks human BAZ2B; 360,000 tested, 4.4% active; AID 504333; AlphaScreen BAZ2B-H3K14Ac peptide displacement; Potency, µM (highest dose often 114 µM), inactives show top-dose activity change, negative = inhibition, most hits filed as inhibitors; Q9UIF8; note: % is set by controls: 0 for no effect and ±100 for the full control effect; nearly all actives have a fitted effect of over 60% in size
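AlphaScreen displacement of biotin-H3(5-23)K14Ac peptide (50 nM final) from BAZ2B (50 nM final) in PBS pH 7.4, 0.01% Tween-20; complex preformed 30 min RT, then compounds (top 110 uM) 30 min RT, beads 20 min dark.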
PLK1 PBD inh: PLK1 (human) polo-box domain binding inhibition; Plk1 PBD binding of FITC phosphopeptide, fluorescence polarization; Potency, µM, for the others: max response, negative = inhibition, hits mostly inhibitors; 360,000 tested, 2.8% active; AID 720504; note: series mostly up to about 57 µM; % is set by controls: 0 for no effect and ±100 for the full control effect; nearly all actives have a fitted effect of over 65% in size
HP1b chromo inh: blocks HP1-beta chromodomain binding to methylated histone tails | P83916 | AlphaScreen HP1-beta / biotin-H3K9me3 peptide binding | Potency, µM (titrated, usually from 114 µM), inactives show top-dose activity change, negative = inhibition, usual class: inhibitors | 390,000 tested, 0.56% active; note: nearly all actives have a fitted effect of over 70% in size
Target sequence (P83916 whole entry, looked up): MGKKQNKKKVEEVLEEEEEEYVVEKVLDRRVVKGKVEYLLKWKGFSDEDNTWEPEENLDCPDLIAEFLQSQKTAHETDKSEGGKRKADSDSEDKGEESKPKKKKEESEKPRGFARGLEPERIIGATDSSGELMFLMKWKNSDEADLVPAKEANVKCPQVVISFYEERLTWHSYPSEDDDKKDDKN
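Compound inhibition of the preformed complex between 50 nM HP1-beta and 50 nM biotinylated H3K9me3 peptide was read by AlphaScreen. Buffer was PBS pH 7.4 with 0.01% Tween-20. Incubations ran 30 min at room temperature, with 10 ug/mL donor/acceptor beads.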
The depositor's hits bear a star; ! = not active in a repeat; [ ] = dose if it differs, or a comment. Calls come from the whole dose curve; as a rule, active = well fitted curve in the direction sought with a large enough effect; inconclusive = small, poorly fitted or top-dose-only effect, or another doubt; inactive = no such curve, though single readings can be large; an effect the other way counts as inactive or inconclusive. Potency is the fitted concentration of half-maximal effect.

Results for O=C(NCC(O)CO)c1csc(Nc2cccc3ccccc23)n1 (stereo not given) ?
JMJD2A Tudor: -26%; G9a block: 40µM*; 12-LOX inh: 21%; BAZ2B inh: inconclusive; PLK1 PBD inh: -22%; HP1b chromo inh: 35%

Results for CC/C(=N\NC(=S)Nc1cc(C)ccc1C)c1ccc(OC(F)F)cc1 ?
JMJD2A Tudor: inconclusive; G9a block: 3.2µM*; 12-LOX inh: 32µM*; BAZ2B inh: inconclusive; PLK1 PBD inh: 2%; HP1b chromo inh: inconclusive

How did CCOC(=O)c1ccccc1NC(=O)CN1C(=O)c2ccccc2S1(=O)=O do in these assays?
JMJD2A Tudor: -2%; G9a block: -3%[12.7 µM]; 12-LOX inh: -1%; BAZ2B inh: 6%; PLK1 PBD inh: -3%; HP1b chromo inh: 8%

How did COCCNC(=O)COC(=O)CSCc1nc2ccccc2s1 do in these assays?
JMJD2A Tudor: -15%; G9a block: 79µM*; 12-LOX inh: 0%; BAZ2B inh: 9%; PLK1 PBD inh: -9%; HP1b chromo inh: 19%

How did O=C(c1cccc(F)c1)N1CCN(CC2CC3C=CC2C3)CC1 (stereo not given) do in these assays?
JMJD2A Tudor: 5.6µM*; G9a block: 10µM*; 12-LOX inh: inconclusive; BAZ2B inh: 50µM*; PLK1 PBD inh: -13%; HP1b chromo inh: inconclusive

How did C#CCOCCOCCOCCNc1nc(N2CCN(C(=O)[C@H]([C@@H](C)CC)n3cc([C@@H](N)CC(C)C)nn3)CC2)nc(N2CCN(C(=O)[C@H](Cc3cc4ccccc4[nH]3)n3cc([C@@H](N)Cc4ccc(O)cc4)nn3)CC2)n1 do in these assays?
JMJD2A Tudor: 56µM*; G9a block: 4%[12.7 µM]; BAZ2B inh: 50µM*; PLK1 PBD inh: -16%; HP1b chromo inh: -29%

How did Cc1cccc(N=Cc2cc(Br)cc(Cl)c2O)c1 do in these assays?
JMJD2A Tudor: -17%[57.1 µM]; G9a block: -29%; 12-LOX inh: inconclusive; PLK1 PBD inh: inconclusive; HP1b chromo inh: 23%

How did CCN(Cc1cc(=O)n2cc(Cl)c(C)c(Cl)c2n1)Cc1nc2ccccc2c(=O)[nH]1 do in these assays?
JMJD2A Tudor: -14%[57.1 µM]; G9a block: 50µM*; 12-LOX inh: inconclusive; PLK1 PBD inh: -26%; HP1b chromo inh: -4%

Results for COc1ccc(NS(=O)(=O)c2cccs2)cn1 ?
JMJD2A Tudor: -4%; G9a block: 3%; 12-LOX inh: -9%; BAZ2B inh: -10%; PLK1 PBD inh: 0%; HP1b chromo inh: 44%

How did Cc1nnc(NC(=O)C2CC(=O)N(c3ccc4c(c3)OCCO4)C2)s1 (stereo not given) do in these assays?
JMJD2A Tudor: -28%; G9a block: 16%[2.33 µM]; 12-LOX inh: 11%; BAZ2B inh: -3%; PLK1 PBD inh: -11%; HP1b chromo inh: 19%

How did S=c1[nH]nc(-c2ccccc2)n1/N=C/C=C/c1ccco1 do in these assays?
JMJD2A Tudor: 20µM*; G9a block: 1.3µM*; 12-LOX inh: 40µM*; BAZ2B inh: inconclusive; PLK1 PBD inh: -5%; HP1b chromo inh: -19%

How did Cc1ccc(NC(=O)COC(=O)c2ccc(S(=O)(=O)NCc3ccco3)cc2)cc1 do in these assays?
JMJD2A Tudor: -16%; G9a block: 17%[12.7 µM]; 12-LOX inh: 297%; BAZ2B inh: 2%; PLK1 PBD inh: -6%; HP1b chromo inh: 17%

Results for CCN1C(=O)N[C@@H](c2cccc(C(F)(F)F)c2)C(C(C)=O)=C1C ?
JMJD2A Tudor: -11%; 12-LOX inh: 6%; PLK1 PBD inh: -1%; HP1b chromo inh: 44%

What do the screens show for `CCOc1cc(CNc2ccc(N3CCN(C(C)=O)CC3)cc2)cc(Br)c1OC`?
JMJD2A Tudor: 35µM*; G9a block: 28µM*; 12-LOX inh: inconclusive; BAZ2B inh: 32µM*; PLK1 PBD inh: 7%; HP1b chromo inh: inconclusive

How did CCn1c(SCc2ccccc2)nc2c1c(=O)[nH]c(=O)n2C do in these assays?
JMJD2A Tudor: 10%; G9a block: 45µM*; 12-LOX inh: 9%; BAZ2B inh: 10%; PLK1 PBD inh: inconclusive; HP1b chromo inh: 9%

How did CCOC(=O)c1ccc(-c2ccc(CO)o2)cc1 do in these assays?
JMJD2A Tudor: -31%; G9a block: 45µM*; 12-LOX inh: 0%; BAZ2B inh: 0%[57.1 µM]; PLK1 PBD inh: -19%; HP1b chromo inh: -3%

How did O=C(O)c1cccc(NS(=O)(=O)c2ccc3nnn(O)c3c2)c1 do in these assays?
JMJD2A Tudor: -21%; G9a block: 2%[12.7 µM]; 12-LOX inh: inconclusive; BAZ2B inh: 2%; PLK1 PBD inh: -10%; HP1b chromo inh: 28%

How did CC(C)(C)c1ccc(/C=C/C(=O)NCCCN2CCOCC2)cc1 do in these assays?
JMJD2A Tudor: -15%; 12-LOX inh: -2%; BAZ2B inh: 13%; PLK1 PBD inh: -13%; HP1b chromo inh: 32%

Results for O=C(CN1CCOCC1)Nc1ccc(Br)cc1 ?
JMJD2A Tudor: 2%; G9a block: 16%; 12-LOX inh: 1%; BAZ2B inh: -2%; PLK1 PBD inh: 5%; HP1b chromo inh: 41%

Results for CCOC(=O)C1(C)NC(c2ccccc2F)C2C(=O)N(c3cccc(C(C)=O)c3)C(=O)C21 (stereo not given) ?
JMJD2A Tudor: 35µM*; G9a block: 13%; 12-LOX inh: -9%; BAZ2B inh: 19%; PLK1 PBD inh: 3.8µM*; HP1b chromo inh: inconclusive

Results for O=C(COC(=O)c1cccs1)Nc1nc(-c2ccccc2)cs1 ?
JMJD2A Tudor: -5%; G9a block: 40µM*; 12-LOX inh: -22%; BAZ2B inh: 0%; PLK1 PBD inh: -18%; HP1b chromo inh: 32%

What do the screens show for `CC(=O)c1cccc(S(=O)(=O)NC2CCSc3ccccc32)c1` (stereo not given)?
JMJD2A Tudor: inconclusive; G9a block: 28µM*; 12-LOX inh: inconclusive; BAZ2B inh: -16%; PLK1 PBD inh: 27µM*; HP1b chromo inh: 12%

What do the screens show for `CCCN(CC1CCOC1)C(=O)Nc1ccc(Cl)cc1` (stereo not given)?
12-LOX inh: 49%

How did Cc1ccc(NC(=O)c2cc(-c3ccco3)nc3ccccc23)cc1S(=O)(=O)N1CCOCC1 do in these assays?
JMJD2A Tudor: -33%; G9a block: inconclusive; 12-LOX inh: -9%; BAZ2B inh: inconclusive; PLK1 PBD inh: -26%; HP1b chromo inh: -19%

What do the screens show for `c1ccc(CCNc2cc(-c3ccc4ccccc4c3)nc3ccnn23)nc1`?
12-LOX inh: 2%; PLK1 PBD inh: -3%

Results for COc1ccccc1N1CCN(C(=O)c2ccccc2SCC(=O)NCc2ccco2)CC1 ?
JMJD2A Tudor: -22%; G9a block: 50µM*; 12-LOX inh: -27%; BAZ2B inh: -4%; PLK1 PBD inh: -23%; HP1b chromo inh: 19%

What do the screens show for `Cn1nnnc1SCC(=O)Nc1ccc2c(c1)OCCO2`?
JMJD2A Tudor: -20%; G9a block: -3%; 12-LOX inh: 3%; BAZ2B inh: -17%; PLK1 PBD inh: -2%; HP1b chromo inh: 18%

What do the screens show for `CC(C)(Oc1ccc(Br)cc1)C(=O)Nc1cc(-c2nc3ccccc3[nH]2)ccc1Cl`?
JMJD2A Tudor: -30%; G9a block: -14%[59 µM]; 12-LOX inh: -18%; BAZ2B inh: -18%; HP1b chromo inh: 29%

How did Cc1ccc(-n2nnnc2SCc2nc3sc(C)c(C)c3c(=O)[nH]2)cc1 do in these assays?
JMJD2A Tudor: -3%; G9a block: -7%[59 µM]; 12-LOX inh: 0%; BAZ2B inh: -7%; PLK1 PBD inh: 8%; HP1b chromo inh: 22%

How did CC(=O)Nc1ccc(NC(=O)c2cc(S(=O)(=O)N3CCCCC3)ccc2C)cc1 do in these assays?
JMJD2A Tudor: -21%; G9a block: -19%[59 µM]; 12-LOX inh: 7%; BAZ2B inh: 0%; PLK1 PBD inh: -8%; HP1b chromo inh: inconclusive

From PubChem
